LmPK inhibitor: qHTS Assay for Inhibitors of Leishmania Mexicana Pyruvate Kinase (LmPK); Q27686; purified LmPK, Kinase-Glo ATP luminescence, 1 h; Potency, µM (top dose mostly 57.5 µM), for the others: at the highest dose activity change, negative = inhibition, usual class: inhibitors; 290,000 compounds, 0.37% hits; AID 1721, 2009; also: potency is read from the fitted curve at half-maximal effect; % is scaled to controls: 0 for no effect and ±100 for the full control effect
Target sequence (Q27686 whole entry, looked up): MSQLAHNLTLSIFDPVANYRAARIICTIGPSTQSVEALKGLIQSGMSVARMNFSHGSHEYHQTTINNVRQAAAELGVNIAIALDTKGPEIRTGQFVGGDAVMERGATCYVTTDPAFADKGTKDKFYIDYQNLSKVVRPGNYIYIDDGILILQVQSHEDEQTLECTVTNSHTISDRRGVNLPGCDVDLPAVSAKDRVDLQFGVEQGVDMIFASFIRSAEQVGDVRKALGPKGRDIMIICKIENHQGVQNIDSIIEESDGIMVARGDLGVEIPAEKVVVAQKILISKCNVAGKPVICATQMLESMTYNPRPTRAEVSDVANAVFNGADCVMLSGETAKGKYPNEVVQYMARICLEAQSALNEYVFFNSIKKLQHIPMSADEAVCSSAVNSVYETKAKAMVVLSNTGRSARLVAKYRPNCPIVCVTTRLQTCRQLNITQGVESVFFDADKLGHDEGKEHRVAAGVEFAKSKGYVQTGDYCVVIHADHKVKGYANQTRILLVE
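In 50 mM imidazole pH 7.2 with 7 mM MgCl2, LmPK (0.1 nM) turned over PEP (0.5 mM) and ADP (0.1 mM) for 1 h at room temperature. Luciferase read-out of ATP.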
CHX counter: Cycloheximide Counterscreen for Small Molecule Inhibitors of Shiga Toxin; max response, %; AID 2314, 2010; cell reporter, cycloheximide protein synthesis inhibition counterscreen; 300,000 compounds, 12% hits; in the data active = max response mostly above about 13%, no sharp cut-off; inactive = mostly below about 14%; also: read at 38.3 µM for the half of the compounds with a filed dose; 0% is about no effect
Shiga inhibitor: A qHTS for Small Molecule Inhibitors of Shiga Toxin | inhibition, % at 38.7 µM | Vero cells, Shiga toxin protein synthesis inhibition reporter | 290,000 compounds, 9.2% hits; in the data active = inhibition mostly above about 28%, no sharp cut-off; inactive = mostly below about 43%; also: 0% is about no effect
Pf growth 48h: Primary qHTS for delayed death inhibitors of the malarial parasite plastid, 48 hour incubation; P. falciparum luciferase growth in erythrocytes, 48 h; Potency, µM (titrated, usually from 28.7 µM), for the others: at the highest dose activity change, negative = inhibition, usual class: inhibitors; 310,000 compounds, 5.9% hits; AID 504832, 2011; also: potency is read from the fitted curve at half-maximal effect; % is scaled to controls: 0 for no effect and ±100 for the full control effect
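Firefly luciferase activity from engineered P. falciparum reports growth; inhibitors lower the luminescent signal. Cultures contained 2% hematocrit erythrocytes at 0.1% final parasitemia.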
Pf growth 96h: Primary qHTS for delayed death inhibitors of the malarial parasite plastid, 96 hour incubation; Potency, µM (titrated, usually from 28.7 µM), for the others: at the highest dose activity change, negative = inhibition, actives largely listed as inhibitors; AID 504834, 2011; P. falciparum luciferase reporter growth, 96 h; 320,000 compounds, 6.9% hits; also: potency is read from the fitted curve at half-maximal effect; % is scaled to controls: 0 for no effect and ±100 for the full control effect
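Two parasite generations (96 h, 37 C, 5% CO2) of compound exposure in infected erythrocytes (0.05% parasitemia, 2% hematocrit). Luciferase-reporter P. falciparum; decreased luminescence indicates inhibited growth, aimed at apicoplast-acting delayed death.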
Active calls of the source: *; u = inconclusive; x = not tested or not shown; + = active, no number; [ ] = remark or other dose. Only some compounds are listed: those with a hit (about 22% of all), similar ones and a draw of the others. Unless noted, calls follow the shape of the dose curve; as a rule, active = well fitted inhibition curve with a large enough effect; inconclusive = small, poorly fitted or top-dose-only effect, or another doubt; inactive = no such curve, though single readings can be large or run the other way.

SMILES	LmPK inhibitor	CHX counter	Shiga inhibitor	Pf growth 48h	Pf growth 96h
COc1cc(/C=C/C(=O)NC(=O)c2ccccc2O)ccc1OC(C)=O	-2%	33*	70*	-20%	9.3µM*
COc1ccc(C(=O)N2CCOC2CNC(=O)C(=O)NCc2ccc3c(c2)OCO3)cc1 (stereo not given)	-5%	2	19	u	4%
Cc1ccccc1OCc1nc2ccccc2c(=O)n1N	0%	31*	41	x	46%
COc1ccc(-c2csc(Nc3ccc(S(N)(=O)=O)cc3)n2)cc1OC	9%	-6	-11	u	u
c1ccc(-c2noc(C3CCC3)n2)nc1	-1%	28*	50*	61%	77%
Cc1oc(-c2cc(F)ccc2F)nc1CN1CCN(c2cnccn2)CC1	2%	-2	-4	13µM*	u
Cc1ccn2c(=O)c(NC(=O)c3ccc(Br)o3)c(C)nc2c1	x	x	x	3%	35%
N#C/C(=C\c1ccncc1)c1nc2ccccc2[nH]1	-11%	32*	106*	-12%	-4%
CCC1(c2ccccc2)NC(=O)N(CC(=O)Nc2ccc(S(=O)(=O)NC3=NCCCCC3)cc2)C1=O (stereo not given)	x	x	x	u	-12%
Cn1cccc1-c1nc2ccc(NC(=O)c3ccccc3)cc2[nH]1	0%	20*	36*	17%	81%
O=C(COc1coc(CN2CCc3ccccc3C2)cc1=O)Nc1ccc(F)cc1F	x	x	x	-12%	u
CCCc1c(O)nc(SCCN(CC)CC)n(C(=O)c2ccccc2)c1=O	-4%	-2	-8	u	13µM*
Cc1cccc(C(=O)OCC(=O)NC(=O)Cc2ccccc2)c1O	-8%	-2	6	7%	0%
CC1CCN(Cc2cc(=O)oc3ccc4ccccc4c23)CC1	0%	1	-2	7.4µM*	8.3µM*
COCCSc1nnc(NC(=O)C2CCCO2)s1 (stereo not given)	-10%	24*	91*	33%	x
CCCC(=O)N(CCN1CCOCC1)c1nc2c(OC)ccc(OC)c2s1	0%	-3	26	18%	36%
Cc1c(C(=O)Nc2ccc(Oc3ccccc3)cc2)sc2nc3n(c(=O)c12)CCC3	-4%	-3	-17	12µM*	17µM*
CCCCC1CCC(c2nc(-c3ccccn3)no2)CC1 (stereo not given)	-10%	56*	178*	66%	u
Cc1ccc2[nH]c(C(=O)O)c(-c3ccccc3)c2c1	-3%	-3	-11	7%	7.4µM*
O=C(NCc1csc2ccccc12)Nc1cc(Cl)cc(Cl)c1	1%	-2	43	u	u
COC(=O)c1ccc(N/C=C/C(=O)c2ccc(OC)c(OC)c2)cc1	3%	8	-9	6%	-10%
Cc1cc(/C=C2/C(=N)N3C(c4ccccc4)=CSC3=NC2=O)c(C)n1-c1ccccc1	3%	20*	-6	19%	0%
Cc1cccc(NC(=O)c2ccc([N+](=O)[O-])o2)c1C	0%	-4	-14	15%	-11%
CCc1ccc2c(CN(C)Cc3ccc(OC(F)F)c(OC)c3)cc(=O)oc2c1	-6%	-1	-4	u	u
Cc1ccc(NC(=O)c2snnc2C)cc1Cl	-5%	12*	26	19%	u
SMILES	LmPK inhibitor	CHX counter	Shiga inhibitor	Pf growth 48h	Pf growth 96h
O=C(CCC(=O)N1CCN(c2ccc(F)cc2)CC1)c1ccccc1	4%	33*	15	10%	21%
CC(C)c1cc(C(N)=O)c(NC(=O)c2cccc(COc3ccc(Cl)cc3)c2)s1	0%	70*	200*	144%	x
O=C(NC(=S)Nc1cc(Cl)ccc1N1CCOCC1)c1ccc(-c2cccc(Cl)c2)o1	-2%	1	-4	-2%	41%
COc1ccccc1OC(=O)Nc1ccc(Cl)cc1	0%	32*	58*	x	13%
Cc1cc(=O)n2nc(N3CCC(C(=O)NCc4ccccc4Cl)CC3)sc2n1	1%	8	-4	u	12µM*
O=C1C(Cl)=C(NCCc2ccccc2)C(=O)N1CCc1ccccc1	4%	6	9	x	u
COc1ccc(C(=O)NCCN2CCN(C(=O)c3ccc(OC)c(OC)c3)CC2)cc1OC	-2%	-2	-6	-10%	-1%
COCCNc1oc(COc2cccc(C)c2)nc1C#N	-1%	19*	+	36%	-3%
Cc1ccc(NC(=O)c2ccc(CSc3ccccn3)cc2)cc1	-4%	31*	82*	41%	26%
CC(C)c1ccc(-c2nnc(N)s2)cc1	-8%	66*	54*	157%	44%
Cc1nc2nc(-c3ccccc3)cn2nc1C	13µM*	28*	85*	134%	1%
Cc1ccc(NC(=O)c2ccc3c(c2)OCCO3)cc1	-20%	0	72	234%	62%
COC(=O)c1ccc(NC(=O)CSc2nnc(COc3ccccc3)n2C)cc1	2%	0	-2	8.3µM*	60%
C=CCCC(=O)Nc1nc(C)c(-c2csc(Nc3cccc(OC)c3)n2)s1	0%	-2	20	2.6µM*	12µM*
CC(=O)c1ccc(OCc2cc(C(=O)N(C)Cc3ncc(C)[nH]3)no2)cc1	-6%	3	-6	0%	u
Cc1cc(OC(C)C(=O)NCc2ccccn2)c2c(C)c(C)c(=O)oc2c1 (stereo not given)	6%	-2	3	u	u
CN(CCN1CCOCC1)C(=O)c1cc(COc2ccc(F)c(F)c2)on1	-3%	34*	88	18%	14%
Cc1noc(NS(=O)(=O)c2ccc(NC(=O)c3cc(F)c(F)c(F)c3F)cc2)c1C	x	x	x	-2%	6%
O=C(CSc1nc(O)c(C2CCCCC2)c(=O)[nH]1)Nc1ccccc1Cl	-3%	-2	-7	12%	24%
O=C(NC1C2CC3CC(C2)CC1C3)C1CCCCC1 (stereo not given)	-2%	1	-8	35%	-18%
CCC(C)[C@@H]1NC(=O)N(CCCN2CCCC2=O)C1=O (stereo not given in full)	-3%	0	-7	-6%	9%
O=C(NC(=S)Nc1ccccc1[N+](=O)[O-])c1cncc(Br)c1	1%	-2	38	8%	2.6µM*
CSc1nncn1/N=C/c1ccc([N+](=O)[O-])cc1	12%	-3	33	-29%	0%
O=C(Nc1ccc(-c2nc3ccccc3s2)cc1)C1=COCCO1	-12%	40*	56*	-36%	61%

Screens from PubChem.
